The results in this text go back to PubChem BioAssay AID1034 (Columbia University Molecular Screening Center, 2008).

This is one part of the list. A number with no mark means an inactive call.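 Rule for the calls: active = activation above 30% in triplicate retests at 2 µM, then confirmed by visual review of the well images; inactive = the rest.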

A short description of the test: enhancers of VCAM1 induction in HUVEC – imaging, triplicate retest, confirmation (AID 1034).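 Note: scaled per plate between unstimulated and TNFa-stimulated DMSO control wells.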 Particulars: HUVEC TNFa-stimulated VCAM-1 immunofluorescence imaging; at 2 µM; stronger effect = higher value.
For `Cc1cccc2cc(CN(Cc3ccc4c(c3)OCO4)Cc3nnnn3C3CCCC3)c(=O)[nH]c12`, the activation was 4.1%.

Consider `COCCNS(=O)(=O)c1cc(Br)ccc1OC`, for which the activation is -14.1%. The value for `CC(=O)c1cnn(-c2cc(Oc3ccc(F)cc3)ncn2)c1C` was -14.8%; that for `CCOc1ccc(N=C2NC(=O)S/C2=C\c2ccc(O)cc2)cc1` was -20.4%; that for `CCOc1cc(-c2cc(-c3ccc(OC)cc3)nc(N)c2C#N)ccc1O` was -5.2%.

Take `CCCOc1cc(C)c(S(=O)(=O)n2nnc3ccccc32)cc1C`: the activation is -4.7%. Regarding `CC1(C)CC(=O)C=C(N2CCCC2)C1`, the activation is -17.7%. On to `CCCCN(C)C(=O)C1CCN(Cc2ccccn2)CC1`, for which the activation was -13%. Under `CCN(CC(=O)Nc1ccc2c(c1)OCCO2)Cc1cc(=O)oc2cc(C)c(C)cc12` stands -6.7%; under `CC1=NN(C(C)C)C(=O)C1`, -8.4%. Under `O=C(Nc1ccncc1)c1c(F)cccc1F` stands -14.6%; under `COc1ccc(/C=N/Nc2nc3ccccc3o2)cc1OC`, -3.9%. The value for `COc1ccc(OC)c(N=Cc2c(O)[nH]c3ccccc23)c1` was -13.9%.
